According to PubChem BioAssay (Tox21):
Several values for one entry are separate records, joined by “and”; a condition that tells them apart may be missing. Equal entries are not always repeated. Results filed as inconclusive are left out. Some compounds were tested as several samples or in several runs, with calls that do not always agree. Activity calls are given as the source filed them. Unless noted, the call rests on the fitted dose curve; in most records, active means well fitted curve in the direction sought with a large enough effect in the repeat runs; inconclusive means weak or mixed curves; inactive means no such curve, though single readings can be large; an effect the other way counts as inactive or inconclusive.

Legend:
[1] = qHTS assay to identify small molecule agonists of the androgen receptor (AR) signaling pathway in the presence of an antagonist - cell viability counter screen (AID 1259379); conditions: MDA-kb2 viability, CellTiter-Fluor, 16 h; series mostly up to 92.4 µM;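 further: MDA-kb2 human breast cancer cells carrying an MMTV luciferase reporter; nearly all actives have a fitted effect of over 25% in size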
How it was run: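 MDA-kb2 viability measured by CellTiter-Fluor fluorescence in the same wells as the luciferase signal; nilutamide 3.0uM final; 15-point compound titration; 16 hr at 37C.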

[2] = qHTS assay to identify small molecule agonists of the estrogen receptor beta (ER-beta) signaling pathway - cell viability counter screen (AID 1259380); conditions: ER-beta-bla HEK293T viability, CellTiter-Glo luminescence, 16 h; series mostly up to 92.4 µM; further: nearly all actives have a fitted effect of over 30% in size
How it was run: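 Measured: luminescence from CellTiter-Glo after 30 min at room temperature, added to wells already read for the LiveBLAzer FRET reporter (2 hr substrate); ER-beta-UAS-bla HEK293T cells had 16 hr compound treatment at 37C, 5% CO2.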

[3] = qHTS assay to identify small molecule antagonists of the estrogen receptor beta (ER-beta) signaling pathway - cell viability counter screen (AID 1259382); conditions: ER-beta-UAS-bla HEK293T viability, CellTiter-Glo luminescence, 16 h; series mostly up to 92.4 µM;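 further: HEK293T cells carrying ER-beta-UAS-bla reporter stimulated with estradiol; nearly all actives have a fitted effect of over 55% in size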
How it was run: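 Readout: luminescence, CellTiter-Glo, same wells as bla assay. System: ER-beta-UAS-bla GripTite HEK293T, 2% charcoal-stripped FBS. Exposure: compounds plus 1nM 17-beta-estradiol, 16 hr, 37C.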

[4] = qHTS assay to identify small molecule agonists of the estrogen receptor alpha (ER-alpha) signaling pathway in the presence of an antagonist - cell viability counter screen (AID 1259386); conditions: VM7Luc4E2 viability, CellTiter-Fluor fluorescence, 22 h; series mostly up to 92.4 µM;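 further: cells exposed to compounds for 22 h at 37 °C before the viability read; nearly all actives have a fitted effect of over 30% in size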
How it was run: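 The test measures whether compounds kill ER-alpha reporter cells (VM7Luc4E2) under antagonist co-treatment (ICI-182,780, 10.0nM). Fluorescence from CellTiter-Fluor is read after a 22hr exposure.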

[5] = target: Progesterone receptor (Homo sapiens) (UniProt P06401); assay: qHTS assay to identify small molecule agonists of the progesterone receptor (PR) signaling pathway (AID 1346784; calls by dose curve; further: nearly all actives have a fitted effect of over 30% in size); conditions: PR-UAS-bla HEK293T, beta-lactamase FRET ratio, 16 h; series mostly up to 92.4 µM
Sequence of Progesterone receptor (Homo sapiens) (P06401 whole entry, looked up): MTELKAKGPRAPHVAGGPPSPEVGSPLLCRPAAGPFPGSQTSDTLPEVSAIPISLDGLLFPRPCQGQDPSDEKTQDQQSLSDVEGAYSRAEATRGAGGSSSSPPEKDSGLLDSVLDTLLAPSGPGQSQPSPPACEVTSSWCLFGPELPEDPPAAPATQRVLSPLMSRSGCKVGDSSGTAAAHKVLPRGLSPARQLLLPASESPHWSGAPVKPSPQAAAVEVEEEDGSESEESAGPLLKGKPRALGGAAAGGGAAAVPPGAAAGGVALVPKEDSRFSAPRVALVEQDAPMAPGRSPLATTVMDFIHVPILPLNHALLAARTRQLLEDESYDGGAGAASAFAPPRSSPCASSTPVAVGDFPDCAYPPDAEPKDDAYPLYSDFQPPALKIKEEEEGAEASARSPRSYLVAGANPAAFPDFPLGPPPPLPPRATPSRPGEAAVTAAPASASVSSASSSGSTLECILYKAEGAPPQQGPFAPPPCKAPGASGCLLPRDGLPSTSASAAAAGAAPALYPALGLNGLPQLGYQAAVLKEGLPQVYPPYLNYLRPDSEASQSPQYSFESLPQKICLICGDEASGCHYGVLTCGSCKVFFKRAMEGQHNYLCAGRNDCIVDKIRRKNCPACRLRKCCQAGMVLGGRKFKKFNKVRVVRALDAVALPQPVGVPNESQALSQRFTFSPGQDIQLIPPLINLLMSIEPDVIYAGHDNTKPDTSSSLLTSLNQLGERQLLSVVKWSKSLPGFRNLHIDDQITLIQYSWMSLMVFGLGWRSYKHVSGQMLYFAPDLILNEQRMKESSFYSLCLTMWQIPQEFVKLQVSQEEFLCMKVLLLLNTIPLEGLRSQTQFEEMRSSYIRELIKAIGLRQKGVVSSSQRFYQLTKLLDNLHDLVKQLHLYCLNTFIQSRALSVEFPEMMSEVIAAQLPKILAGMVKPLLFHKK
How it was run: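 Seed PR-UAS-bla HEK 293T cells (2% charcoal-stripped FBS), incubate 6 hr at 37C; add compounds in DMSO, 16 hr at 37C; add LiveBLAzer B/G substrate, 2 hr RT; read fluorescence intensity.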

[6] = target: Progesterone receptor (Homo sapiens) (UniProt P06401); assay: qHTS assay to identify small molecule antagonists of the progesterone receptor (PR) signaling pathway (AID 1346795; active means well fitted inhibition curve with a large enough effect in the signal ratio in the repeat runs, not every such curve was filed as active; the % refers to the signal ratio; further: potency means the concentration at half of the fitted maximal effect); conditions: PR-UAS-bla HEK293T, beta-lactamase FRET ratio, 16 h; series mostly up to 92.4 µM
How it was run: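 Screening used a GripTite HEK293T line with PR-responsive UAS-beta-lactamase. Cells were challenged with compound in the presence of 1 nM R5020 final for 16 hr at 37C; B/G FRET substrate, 2 hr room temperature, fluorescence.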

[7] = qHTS assay to identify small molecule antagonists of the progesterone receptor (PR) signaling pathway - cell viability counter screen (AID 1346798); conditions: PR-UAS-bla HEK293T viability, CellTiter-Glo luminescence, 16 h; series mostly up to 92.4 µM; further: nearly all actives have a fitted effect of over 50% in size
How it was run: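 Measures cytotoxicity in parallel with the PR antagonist reporter read: HEK293T PR-UAS-bla cells get compound and R5020 for 16 hr, and remaining viable cells are quantified by CellTiter-Glo luminescence.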

[8] = qHTS assay to identify small molecule agonists of the progesterone receptor (PR) signaling pathway - cell viability counter screen (AID 1346799; calls by dose curve; further: nearly all actives have a fitted effect of over 45% in size; further: potency means the concentration at half of the fitted maximal effect); conditions: PR-UAS-bla HEK293T viability, CellTiter-Glo luminescence, 16 h; series mostly up to 92.4 µM
How it was run: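 Using the same plates as the PR reporter screen, HEK293T PR-UAS-bla cells received compounds for 16 hr at 37C and were then lysed with CellTiter-Glo; luminescence was read 30 min later at room temperature.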

[9] = qHTS assay to identify small molecule antagonists of the TGF-beta/Smad signaling pathway - cell viability counter screen (AID 1346824); conditions: SBE-bla HEK293T viability, CellTiter-Glo luminescence; series mostly up to 76.8 µM; further: nearly all actives have a fitted effect of over 50% in size
How it was run: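 SBE-bla HEK 293T cells were plated overnight at 37 C, then given compounds in DMSO plus TGF-beta1 (added as 0.25 ng/mL solution) for 5 hr. After the bla read, CellTiter-Glo was added to the same wells and luminescence read after 30 min at room temperature.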

[10] = qHTS assay to identify small molecule agonists of the TGF-beta/Smad signaling pathway - cell viability counter screen (AID 1346829); conditions: SBE-bla HEK293T viability, CellTiter-Glo luminescence, 5 h; series mostly up to 76.8 µM; further: top concentration of the series differs between compounds; nearly all actives have a fitted effect of over 45% in size
How it was run: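 Here the cytotoxicity of library compounds is measured in SBE-bla HEK 293T cells treated for 5 hr, using CellTiter-Glo added to wells already read for the beta-lactamase reporter.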

[11] = qHTS assay to identify small molecule agonists of the TGF-beta/Smad signaling pathway (AID 1346859; active means well fitted activation curve with a large enough effect in the signal ratio in the repeat runs, not every such curve was filed as active; the % refers to the signal ratio); conditions: SBE-bla HEK293T, TGF-beta/Smad beta-lactamase reporter, 5 h; series mostly up to 76.8 µM
How it was run: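 Beta-lactamase reporter activity downstream of Smad binding elements was measured in stably transfected HEK 293T cells; compounds were incubated for 5 hr, substrate for 2 hr at room temperature.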

[12] = target: Thyrotropin-releasing hormone receptor (Homo sapiens) (UniProt P34981); assay: qHTS assay to identify small molecule antagonists of the thyrotropin-releasing hormone receptor (TRHR) signaling pathway (AID 1346877; active means well fitted inhibition curve with a large enough effect in the repeat runs, not every such curve was filed as active); conditions: TRHR-HEK293, TRH-induced calcium fluorescence, antagonist mode; series mostly up to 51.3 µM
Sequence of Thyrotropin-releasing hormone receptor (Homo sapiens) (P34981 whole entry, looked up): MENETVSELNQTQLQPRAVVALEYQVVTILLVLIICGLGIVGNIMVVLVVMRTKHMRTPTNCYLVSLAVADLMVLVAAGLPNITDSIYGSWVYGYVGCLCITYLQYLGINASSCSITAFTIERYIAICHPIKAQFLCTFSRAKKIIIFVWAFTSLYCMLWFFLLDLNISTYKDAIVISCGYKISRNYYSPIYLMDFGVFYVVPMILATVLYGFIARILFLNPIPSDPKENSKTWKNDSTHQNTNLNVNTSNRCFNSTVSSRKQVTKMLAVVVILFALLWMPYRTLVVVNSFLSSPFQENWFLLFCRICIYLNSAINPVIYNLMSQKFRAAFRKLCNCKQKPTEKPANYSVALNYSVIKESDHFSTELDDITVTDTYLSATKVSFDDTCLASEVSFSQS
How it was run: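 Overnight-plated (18 h, 37 °C) HEK293 cells expressing TRHR were dye-loaded 2 h, treated with compound, then stimulated with TRH at 1 nM final. Fluorescence intensity was captured every second for 3 min.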

[13] = target: Thyrotropin-releasing hormone receptor (Homo sapiens) (UniProt P34981); assay: qHTS assay to identify small molecule agonists of the thyrotropin-releasing hormone receptor (TRHR) signaling pathway (AID 1346891; calls by dose curve; further: potency means the concentration at half of the fitted maximal effect;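 on activation: HEK293 cells expressing TRHR with calcium dye readout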); conditions: TRHR-HEK293 calcium fluorescence, agonist mode; series mostly up to 57.6 µM
How it was run: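 Overnight-plated (18 h, 37 °C, 5% CO2) TRHR-Hek293 cells; 2 h calcium dye at 37 °C; compound in DMSO; 3-min kinetic fluorescence read.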

[14] = Human pregnane X receptor (PXR) small molecule agonists, qHTS cell viability counter screen (AID 1346977); conditions: PXR-Luc HepG2 viability, CellTiter-Fluor, 24 h; series mostly up to 92.4 µM; further: nearly all actives have a fitted effect of over 50% in size
How it was run: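 After a 5hr pre-incubation, PXR-Luc HepG2 cells received compounds plus positive control in DMSO and were kept 24hr at 37C. Cell viability was quantified by fluorescence from CellTiter-Fluor added for the final hour.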

[15] = Caspase-3/7 induction in HepG2 cells by small molecules, qHTS assay (AID 1346978); conditions: HepG2 caspase-3/7 activation, Caspase-Glo luminescence, 17 h; series mostly up to 92.4 µM; further: nearly all actives have a fitted effect of over 15% in size
How it was run: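 Wild-type HepG2 cells (2,000/well) were settled 5 h at 37 C, 5% CO2, then exposed to compounds in DMSO for 17 h. Caspase-3/7 activity was read by luminescence 30 min after adding Caspase-Glo 3/7 reagent at room temperature.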

[16] = Caspase-3/7 induction in CHO-K1 cells by small molecules, qHTS cell viability counter screen (AID 1346979); conditions: CellTiter-Fluor fluorescence, 17 h; series mostly up to 92.4 µM; further: nearly all actives have a fitted effect of over 35% in size
How it was run: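 Multiplexed with Caspase-Glo 3/7 in CHO-K1 cells, this counter screen added CellTiter-Fluor after 16hr of compound exposure and recorded fluorescence 1hr later.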

[17] = qHTS assay to identify small molecule agonists or antagonists of the thyroid stimulating hormone receptor (TSHR) signaling pathway - wild type cell line counter screen (AID 1259384; calls by dose curve); conditions: HEK293 wild type, cAMP HTRF counter-screen, stronger effect = higher value; series mostly up to 92.4 µM
How it was run: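 Wild-type HEK293 cells were plated 18 h at 37 C/5% CO2, pin-dosed with compound plus Ro20-1724 medium, held 30 min at room temperature, then given cAMP-d2 and anti-cAMP-cryptate; fluorescence was read after 1 h. Fifteen concentrations, triplicate.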

[18] = target: Thyrotropin receptor (Homo sapiens) (UniProt P16473); assay: qHTS assay to identify small molecule antagonists of the thyroid stimulating hormone receptor (TSHR) signaling pathway (AID 1259385; calls by dose curve; further: nearly all actives have a fitted effect of over 20% in size); conditions: TSHR-HEK293 cAMP HTRF, TSH-stimulated antagonist mode; series mostly up to 92.4 µM
Sequence of Thyrotropin receptor (Homo sapiens) (P16473 whole entry, looked up): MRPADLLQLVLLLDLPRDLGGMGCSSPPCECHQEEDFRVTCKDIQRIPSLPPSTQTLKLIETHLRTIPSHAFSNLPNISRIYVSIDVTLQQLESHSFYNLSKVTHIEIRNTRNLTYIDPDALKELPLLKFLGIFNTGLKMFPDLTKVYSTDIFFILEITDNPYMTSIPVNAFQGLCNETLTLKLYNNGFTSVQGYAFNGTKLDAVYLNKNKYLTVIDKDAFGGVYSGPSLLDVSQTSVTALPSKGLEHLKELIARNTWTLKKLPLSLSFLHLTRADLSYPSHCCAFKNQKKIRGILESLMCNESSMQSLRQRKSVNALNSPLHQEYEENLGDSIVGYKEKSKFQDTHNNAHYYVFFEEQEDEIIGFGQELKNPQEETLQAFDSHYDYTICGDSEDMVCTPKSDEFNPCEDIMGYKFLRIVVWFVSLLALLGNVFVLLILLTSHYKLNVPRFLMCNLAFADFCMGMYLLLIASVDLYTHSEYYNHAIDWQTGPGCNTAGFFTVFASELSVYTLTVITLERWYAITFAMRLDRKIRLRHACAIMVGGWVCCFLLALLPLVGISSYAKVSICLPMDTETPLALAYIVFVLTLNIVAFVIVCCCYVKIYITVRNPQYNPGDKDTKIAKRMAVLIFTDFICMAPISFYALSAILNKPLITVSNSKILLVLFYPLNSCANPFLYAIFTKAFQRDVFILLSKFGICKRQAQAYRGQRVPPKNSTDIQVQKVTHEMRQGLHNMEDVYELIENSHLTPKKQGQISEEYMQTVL
How it was run: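 TSHR-HEK293 cells were plated and held 18 h at 37C/5% CO2, then given compound plus Ro20-1724 and stimulated with TSH at 1.5 ng/mL final. After 30 min at room temperature, cAMP was detected with cAMP-d2/anti-cAMP-cryptate (1 h) by fluorescence.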

Measured: Potency

CN(C)N=O
not listed: [17] | [18]
inactive: all other assays above

CCc1cccc(C)c1N(C(=O)CCl)C(C)COC (centres undefined)
not listed: [6]
inactive: all other assays above

O=[N+]([O-])c1ccc(Oc2ccc(Cl)cc2Cl)cc1
active: [6] 15.4 µM and 9.69 µM
not listed: [7]
inactive: all other assays above

CN1C(=O)CN=C(c2ccccc2)c2cc(Cl)ccc21
27.7 µM (active) and inactive: [8]
not listed: [6] | [15]
inactive: all other assays above

CCN(CC)CCO
not listed: [6] | [12]
inactive: all other assays above

C=CCO
inactive and 8.71 µM (active): [13]
not listed: [6] | [12]
inactive: all other assays above

CC(C)(C)OOC(=O)c1ccccc1
not listed: [12] | [13] | [17] | [18]
inactive: all other assays above

CC1OC(C)OC(C)O1 (centres undefined)
not listed: [12] | [13] | [17] | [18]
inactive: all other assays above

CC(C)(C)C(O)(CCc1ccc(Cl)cc1)Cn1cncn1 (centres undefined)
active: [6] 17.4 µM and 24.3 µM
not listed: [2] | [7] | [8] | [16]
inactive: all other assays above

CC(C)(Cl)Cl
inactive: all assays above

Nc1ccc(Cc2ccc(N)cc2)cc1
not listed: [2]
inactive: all other assays above

Nc1ccc(Oc2ccc(N)cc2)cc1
not listed: [2] | [6] | [12] | [13]
inactive: all other assays above
